Results as given in PubChem BioAssay (NCI).
The panel holds about 83,000 compounds, 20% with a hit somewhere; the sample as a whole holds those more often.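 Negative percent growth values reflect cell death: -40 means 40% of the cells present at the start died, and -100 means all died.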 Calls of active or inactive are those of the source. The calls were made as follows: active = growth percent below 10; inactive = the rest.

The compounds below were run on HL-60(TB) leukemia (assay: NCI-60 one-dose screen, 48 h (100 = growth as untreated, 0 = no growth, -100 = all killed)). Conditions: 10 µM unless noted.

**Q.** For CC(C)(C)c1cc(/C=C2\S/C(=N/c3ncn[nH]3)NC2=O)cc(C(C)(C)C)c1O, which growth is on record?
**A.** Its growth is 6.76% (active).

**Q.** For N#Cc1c(-c2ccc(F)cc2)nc(SCc2ccccc2)nc1N1CCNCC1, which growth is on record?
**A.** Its growth is -14.7% (active).

**Q.** Cc1ccc(Cl)cc1NC(=O)N/C(N)=N/c1nc2ccccc2s1 was tested. Which growth did it give?
**A.** Its growth is -44.9% (active).

**Q.** CC(C)CSc1nc(NCCc2c[nH]c3ccccc23)c(C#N)c(-c2ccc(F)cc2)n1 was tested. Which growth did it give?
**A.** Its growth is 49.7% (inactive).

**Q.** For O=C(N/N=C/c1ccc(-c2cccc([N+](=O)[O-])c2)s1)c1[nH]c2ccc(Br)cc2c1-c1ccccc1, which growth is on record?
**A.** Its growth is 81.4% (inactive).

**Q.** How did the growth turn out when COc1cc(/C=C/C(=O)c2ccc(C(F)(F)F)cc2)ccc1Oc1nc(Nc2ccc(F)cc2)nc(N(C)C)n1 was run?
**A.** Its growth is 80% (inactive).

**Q.** With Cc1cn(-c2cc(NC(=O)c3ccc(C)c(-n4cc(-c5cnc6cccnn56)nn4)c3)cc(C(F)(F)F)c2)cn1 as the compound, how does the growth read?
**A.** The growth was 24.9% (inactive).

**Q.** For O=C(COc1ccc(NC(=O)Nc2ccc(Cl)c(Cl)c2)cc1)N=Nc1c(O)[nH]c2ccc(Br)cc12, which growth is on record?
**A.** The growth was -27.2% (active).

**Q.** Which growth does the source give for Cc1ccc(-c2ccc(SCC(=O)Nc3ccc(S(N)(=O)=O)cc3Br)nn2)cc1 here?
**A.** The growth was 100% (inactive).

**Q.** O=C(c1ccccc1)n1ccc(-c2cc3cc(Br)ccc3oc2=O)n1 was tested. Which growth did it give?
**A.** The growth was -13.5% (active).

**Q.** For Cc1ccc([N+](=O)[O-])c(C(=O)Nc2ccc(-c3ccc4c(c3)NC(=O)/C4=C\c3ccc[nH]3)cc2)c1, which growth is on record?
**A.** The growth was 49.5% (inactive).

**Q.** For Nc1nn2c(-c3cc4cc(Br)ccc4oc3=O)ccnc2c1N=Nc1ccc(S(N)(=O)=O)cc1, which growth is on record?
**A.** The growth was 104% (inactive).

**Q.** Cc1cccc(Nc2nc3ccccc3nc2/C=C/c2ccc(F)cc2)c1 was tested. Which growth did it give?
**A.** Its growth is 97.3% (inactive).

**Q.** Which growth does the source give for Cc1ccc(C(=O)C[n+]2cccc3c4ccccc4ccc32)cc1 here?
**A.** Its growth is 1.77% (active).

**Q.** How did the growth turn out when Cc1cc2c(cc1Cl)C(=O)/C(=C/c1ccc(F)cc1)O2 was run?
**A.** The growth was 101% (inactive).
